IDH1 R132H inh = blocks human mutant IDH1 R132H enzyme; IDH1-R132H enzyme, NADPH consumption, diaphorase/resazurin fluorescence; Potency, µM (series often up to 76.6 µM), for the others: at the top dose activity change, negative = inhibition, most hits filed as inhibitors; 390,000 tested, 0.093% active; AID 602179; further: potency means the concentration at half of the fitted maximal effect; nearly all actives have a fitted effect of over 65% in size
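IDH1-R132H (0.5 ug/mL) preincubated 30 min with compound, then NADPH (0.016 mM) and alpha-KG (2 mM) added; 80 min at RT, pH 7.5. Remaining NADPH coupled via diaphorase/resazurin to fluorescence (540/590 nm); concentration-response curves normalized to no-enzyme control.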
Eya2 phos inh = blocks the phosphatase activity of human Eya2; Potency, µM (highest dose often 76.9 µM), for inactives: top-dose activity, negative = inhibition, hits mostly inhibitors; 330,000 tested, 0.006% active; AID 488837; recombinant Eya2, OMFP fluorescence dephosphorylation (OMFP is methylfluorescein phosphate); O00167; further: potency means the concentration at half of the fitted maximal effect
Target sequence (O00167 whole entry, looked up): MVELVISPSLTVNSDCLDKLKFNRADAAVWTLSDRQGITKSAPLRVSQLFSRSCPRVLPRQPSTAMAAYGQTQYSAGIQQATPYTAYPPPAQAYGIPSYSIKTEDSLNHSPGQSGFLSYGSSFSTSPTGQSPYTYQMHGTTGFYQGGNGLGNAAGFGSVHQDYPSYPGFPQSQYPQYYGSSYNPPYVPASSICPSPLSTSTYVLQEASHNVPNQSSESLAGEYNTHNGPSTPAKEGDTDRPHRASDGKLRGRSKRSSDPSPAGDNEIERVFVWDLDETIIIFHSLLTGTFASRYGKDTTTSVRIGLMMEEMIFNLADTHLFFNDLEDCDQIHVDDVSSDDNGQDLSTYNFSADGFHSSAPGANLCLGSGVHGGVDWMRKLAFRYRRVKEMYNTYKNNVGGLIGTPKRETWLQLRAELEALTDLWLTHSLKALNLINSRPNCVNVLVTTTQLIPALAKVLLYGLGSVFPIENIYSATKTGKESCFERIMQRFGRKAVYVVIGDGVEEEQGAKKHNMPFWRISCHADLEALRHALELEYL
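Eya2 protein (added as 0.2 uM solution) was preincubated with compound for 10 min at ambient temperature in 50 mM HEPES pH 7.5, 50 mM NaCl, 5 uM MgCl2, 0.05% BSA, 1 mM DTT. OMFP (added at 50 uM) then reacted 10 min; fluorescence read at 485/525 nm.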
TrxR1 inh = inhibitors of rat thioredoxin reductase 1; 390,000 tested, 1% active; Potency, µM (highest dose often 114 µM), for the others: at the highest dose activity change, negative = inhibition, most hits filed as inhibitors; AID 588453; recombinant rTrxR1, NADPH fluorescence consumption, selenite substrate; O89049; further: potency means the concentration at half of the fitted maximal effect; nearly all actives have a fitted effect of over 65% in size
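Rat TrxR1 (90 nM in the dispensed reagent) was pre-reduced with 400 uM NADPH for 5 min at room temperature, then incubated with compound for 15 min. After 400 uM selenite was added, NADPH fluorescence (Ex 340/Em 450 nm) was followed for 8 min.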
Coupling enz = inhibits coupling enzyme system, counter-screen for aldolase hits | coupling enzyme system counterscreen, AmpLite Red fluorescence | activity change, negative = inhibition, % at 58.2 µM, hits read low | 290,000 tested, 0.67% active | AID 2472; in the data active means activity change below about -30%
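Counterscreen of the coupled detection system alone, without aldolase: glyceraldehyde-3-phosphate coupling enzymes plus AmpLite Red readout. Compounds at 57.5 uM final, 10 min RT preincubation, 20 min RT reaction, fluorescence 525/598 nm.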
TrxR1 substrate = is turned over as a substrate by rat TrxR1 | purified TrxR1 substrate turnover, NADPH consumption readout | Potency, µM (top dose mostly 114 µM), without a hit: top-dose activity change, negative = substrate turnover | 390,000 tested, 0.01% active | AID 588456; further: potency means the concentration at half of the fitted maximal effect; nearly all actives have a fitted effect of over 50% in size
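Rat TrxR1, dispensed at 90 nM, was prereduced with 400 uM NADPH (final) for 5 min at ~22 deg C, then incubated with compound 15 min before 400 uM selenite. A first-read NADPH fluorescence drop versus no-compound background flagged substrates.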
* = called active by the depositor; ? = inconclusive; . = not tested or not shown; [ ] = another dose, or the depositor's remark. An excerpt weighted towards active compounds, which were near 1.5% of everything screened. Unless noted, the call rests on the fitted dose curve; in most records, active means well fitted curve in the direction sought with a large enough effect; inconclusive means small, poorly fitted or top-dose-only effect, or another doubt; inactive means no such curve, though single readings can be large; an effect the other way counts as inactive or inconclusive. On the % scale 0 is the no-effect control and ±100 the full control effect.

SMILES | IDH1 R132H inh | Eya2 phos inh | TrxR1 inh | Coupling enz | TrxR1 substrate
Oc1c(C(Nc2ccccn2)c2cccnc2)cc(Cl)c2cccnc12 (centres undefined) | -2% | 8% | 13µM* | 0 | -8%
CC(=O)OC[C@@]12C(=O)[C@@H](O)[C@@H](C)[C@]3(C[C@@H](c4ccoc4)O[C@@H]3OC(C)=O)[C@H]1CCC[C@]21CO1 | . | . | . | 0 | .
COc1cccc2c(=O)c3c([nH]c12)OC(C)(C)C3 | 5% | . | 0% | . | -2%
CCN(CC)c1ccc(/C=N/Nc2cccc(C)c2)c(O)c1 | 6% | 9% | 22µM* | -7 | -18%
CC(=O)Nc1ccc(/C=C/c2ccnc3ccccc23)cc1[N+](=O)[O-] | . | . | 15% | . | -4%
CC[C@H](C)[C@H](NC(=O)[C@@H](NC(=O)[C@@H](NC(=O)[C@H](CCC(=O)O)NC(=O)[C@H](CCC(=O)O)NC(=O)[C@H](CCC(=O)O)NC(=O)[C@H](C)NC(=O)[C@@H](N)CC(C)C)C(C)C)C(C)C)C(=O)N[C@@H](CCCNC(=N)N)C(=O)N[C@@H](CO)C(=O)N[C@@H](C)C(=O)N[C@@H](CC(N)=O)C(=O)N[C@@H](Cc1ccccc1)C(=O)N[C@H](C(=O)N[C@@H](CC(=O)O)C(=O)N[C@@H](CC(N)=O)C(=O)O)[C@@H](C)O | . | . | . | 10 | .
O=C(Nc1nc(-c2cc3ccccc3o2)cs1)c1ccc(S(=O)(=O)N2CCCC2)cc1 | 0% | 0% | 79µM* | -8 | 11%
CCCN1CCC(=O)N(C(CSc2ccc(C)cc2)CC(C)C)CC1 (centres undefined) | . | . | -27% | 0 | -11%
COC(=O)CCCC1=CC2=CC(=O)C(C)(OC(=O)c3cccs3)C(=O)C2=CO1 (centres undefined) | . | . | . | 1 | .
Cc1oc(-c2ccccc2)nc1CS(=O)CC(=O)NC1CCCCCC1 (centres undefined) | -5% | 10% | 32µM* | . | -15%
CN(C)CCN(Cc1ccccc1)S(=O)(=O)c1ccc(-c2cc(C(F)(F)F)on2)s1 | 5% | . | -7%[57.1 µM] | . | -12%[57.1 µM]
O=C(O)c1cccc(Nc2cc(Cl)c3nonc3c2[N+](=O)[O-])c1 | 8% | 11% | 1.4µM* | 2 | -17%
CCCCCCn1c(=O)[nH]c2nc3cc(N)ccc3nc2c1=O | 3% | ? | 8% | -40* | -2%
CC(C)=CCC/C(C)=C/CC/C(C)=C/CC/C(C)=C/CC1=C(C)C(=O)c2ccccc2C1=O | -7% | -14% | ? | -34* | 3%
Cc1cc(N=Cc2c(O)ccc3cc(Br)ccc23)no1 | 13% | -3% | -9% | -14 | -3%
COc1ccc(N(C(=O)c2snc(C(N)=O)c2N)C(C(=O)NC2CCCC2)c2ccco2)c(OC)c1 (centres undefined) | -22% | -8% | 18%[57.1 µM] | -3 | 8%[57.1 µM]
COc1cc(NCCCCC(C)N)c2nccc(C)c2c1 (centres undefined) | 17% | . | . | . | .
COc1ccc(C2NC(Cc3ccccc3)(C(=O)O)C3C(=O)N(c4ccccc4OC)C(=O)C23)cc1 (centres undefined) | -10% | -1% | 56µM* | 7 | 7%
CN(CC(=O)O)c1ccc(/C=C2\C=Cc3ccccc32)cc1 | . | . | ? | . | 1%
CC(=O)N(O)c1ccc(/C=C2\C=Cc3ccccc32)cc1 | . | . | -6% | . | -5%
COC(=O)C1=C[C@@H](C(=O)OC)C2C3=C(C(=O)[C@]2(CC(C)C)NC(=O)c2ccccc2)[C@H](C)n2c(=O)n(C)c(=O)n2[C@@H]3C1 (some centres undefined) | . | . | -7% | -1 | -1%
CCOc1ccc(C(=O)NN2C(=O)C3C4C=CC(O4)C3C2=O)cc1 (centres undefined) | 6% | -1% | 20µM* | 2 | 4%
Cc1cc(C)c(S(=O)(=O)N/N=C/c2ccc([N+](=O)[O-])o2)c(C)c1 | 14% | 15% | 13µM* | -11 | -4%
N#Cc1c(NC(=O)/C=C/c2ccco2)sc2c1CCCC2 | 5% | 4% | 40µM* | -1 | -7%
CCOC(=O)C1CCN(C2=C(NS(=O)(=O)c3ccc(Br)cc3)C(=O)c3ccccc3C2=O)CC1 | 1% | -3% | 1% | -33* | -2%
SMILES | IDH1 R132H inh | Eya2 phos inh | TrxR1 inh | Coupling enz | TrxR1 substrate
COc1ccc(C(=O)n2nnc3ccccc32)cc1Br | 6% | -17% | 4µM* | 1 | 7%
O=c1cc(-c2ccccc2O)oc2c(O)c(O)ccc12 | . | . | . | -56* | .
N#C/C(=C/c1cccc([N+](=O)[O-])c1)C(=O)Nc1ccccc1O | -9% | -5% | -24% | 0 | -6%
S=C(NCCCc1cnc[nH]1)NCCCN(Cc1ccc(Cl)cc1)c1ccc(Br)cc1 | . | . | 1% | . | -8%
CCOC(=O)c1nn(-c2ccccc2)c(=O)c2c(NC(C)=O)scc12 | 4% | -10% | 41%[57.1 µM] | -6 | 13%[57.1 µM]
O=C(O)Cc1ccc(O)c(O)c1 | -4% | 3% | 7.5µM* | -4 | 9%[57.1 µM]
Cn1cnc([N+](=O)[O-])c1Oc1ccccc1 | 6% | 3% | 45µM* | 5 | 0%
CSc1nc(N)c2ncn([C@@H]3O[C@H](COP(=O)(O)OP(=O)(O)OP(=O)(O)O)[C@H](O)[C@H]3O)c2n1 | . | . | 9% | . | .
O=C(C[n+]1ccncc1)c1cccc([N+](=O)[O-])c1 | . | . | ? | . | 6%
Cc1ccc(C)c(/C=C/C(=O)c2ccccc(=O)c2O)c1 | 8% | 2% | 50µM* | -1 | -15%

Screening results: PubChem, National Center for Advancing Translational Sciences (NCATS)
